For 15 compounds, max response, Potency and outcome results are on record in PubChem BioAssay (Tox21).

Where “and” joins values, the source holds several entries; their conditions need not be identical. Equal entries are not always repeated. Values without a mark were called inactive. Records with an inconclusive call do not appear. Calls of active or inactive are those of the source. The call rests on the fitted dose curve; in most records, active means well fitted curve in the direction sought with a large enough effect in the repeat runs; inconclusive means weak or mixed curves; inactive means no such curve, though single readings can be large; an effect the other way counts as inactive or inconclusive.

A short description of experiment [1]: qHTS RealTime-Glo MT Cell Viability Assay in HEK293 cells - 40 hour (AID 1224874). Further: nearly all actives have a fitted effect of over 50% in size. Further: potency means the concentration at half of the fitted maximal effect. The settings on record: RealTime-Glo luminescence; max response: stronger effect = lower value. A digest of the protocol:
(§1)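 HEK293 cells mixed with RealTime-Glo reagents (NanoLuc plus cell-permeant prosubstrate) at 600 cells/well, preincubated 5 h at 37 C/5% CO2, then given 23 nL compound in DMSO. Nonlytic luminescence from viable cells was read at 0, 8, 16, 24, 32 and 40 h.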

Experiment [2] can be described thus: A CellTox Green Cytotoxicity Assay to monitor cytotoxicity in HEK293 cells - 24 hour (AID 1224875). Further: series mostly up to about 77 µM; nearly all actives have a fitted effect of over 45% in size. A digest of the protocol: (§2)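 HEK293 cells premixed with CellTox Green dye were seeded at 600 cells/well and left 5 h at 37 C/5% CO2 before pin transfer of 23 nL compound in DMSO. Fluorescence from dye bound to dead-cell DNA was read during 40 h treatment.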
Experiment [3] can be described thus: A CellTox Green Cytotoxicity Assay to monitor cytotoxicity in HepG2 cells - 16 hour (AID 1224876). Further: nearly all actives have a fitted effect of over 45% in size. A digest of the protocol: (§3)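 HepG2 cells were seeded together with the CellTox Green dye at 600 cells/well, left 5 h at 37 C/5% CO2, then given compounds in DMSO. Fluorescence from dye bound to dead-cell DNA was read repeatedly over 40 h of treatment at 37 C.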
Experiment [4] in a line: qHTS RealTime-Glo MT Cell Viability Assay in HepG2 cells - 32 hour (AID 1224877). Further: nearly all actives have a fitted effect of over 55% in size. The essentials: (§4)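 Compound treatment began 5 h after plating HepG2 cells (600/well) with NanoLuc luciferase and prosubstrate. Plates stayed at 37 C for 40 h; luminescence was captured at six time points, 0 h through 40 h.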
Experiment [5] is described as follows: A CellTox Green Cytotoxicity Assay to monitor cytotoxicity in HepG2 cells - 24 hour (AID 1224878). Further: nearly all actives have a fitted effect of over 45% in size. A digest of the protocol: as §3
Experiment [6] can be described thus: A CellTox Green Cytotoxicity Assay to monitor cytotoxicity in HepG2 cells - 40 hour (AID 1224879). Further: nearly all actives have a fitted effect of over 40% in size. A digest of the protocol:
as §3

Experiment [7] is described as follows: qHTS RealTime-Glo MT Cell Viability Assay in HEK293 cells - 0 hour (AID 1224880). Further: top concentration of the series differs between compounds; nearly all actives have a fitted effect of over 45% in size. A digest of the protocol:
as §1

Experiment [8] in a line: A CellTox Green Cytotoxicity Assay to monitor cytotoxicity in HEK293 cells - 32 hour (AID 1224881). Further: nearly all actives have a fitted effect of over 40% in size. The essentials: as §2
Experiment [9] can be described thus: A CellTox Green Cytotoxicity Assay to monitor cytotoxicity in HepG2 cells - 32 hour (AID 1224883). Further: nearly all actives have a fitted effect of over 50% in size. A digest of the protocol:
as §3

Experiment [10] is described as follows: A CellTox Green Cytotoxicity Assay to monitor cytotoxicity in HEK293 cells - 8 hour (AID 1224884). Further: nearly all actives have a fitted effect of over 35% in size. A digest of the protocol: as §2
A short description of experiment [11]: qHTS RealTime-Glo MT Cell Viability Assay in HepG2 cells - 16 hour (AID 1224885). Further: nearly all actives have a fitted effect of over 50% in size. The essentials:
as §4

Experiment [12] is described as follows: qHTS RealTime-Glo MT Cell Viability Assay in HEK293 cells - 24 hour (AID 1224886). Further: nearly all actives have a fitted effect of over 50% in size. Further: potency means the concentration at half of the fitted maximal effect. The essentials:
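Quantitative high-throughput screen of the Tox21 10K library in HEK293: cells and RealTime-Glo reagents plated together, compound added at 5 h, luminescence monitored through 40 h at 37 C.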

A short description of experiment [13]: qHTS RealTime-Glo MT Cell Viability Assay in HEK293 cells - 8 hour (AID 1224887). A digest of the protocol: as §1
Experiment [14] in a line: A CellTox Green Cytotoxicity Assay to monitor cytotoxicity in HEK293 cells - 16 hour (AID 1224888). Further: nearly all actives have a fitted effect of over 35% in size. The essentials:
as §2

A short description of experiment [15]: qHTS RealTime-Glo MT Cell Viability Assay in HepG2 cells - 0 hour (AID 1224889). Further: nearly all actives have a fitted effect of over 50% in size. The essentials:
as §4

Experiment [16] in a line: A CellTox Green Cytotoxicity Assay to monitor cytotoxicity in HepG2 cells - 8 hour (AID 1224890). Further: nearly all actives have a fitted effect of over 45% in size. The essentials: as §3
Experiment [17] is described as follows: qHTS assay to identify small molecule antagonists of the estrogen receptor alpha (ER-alpha) signaling pathway using the BG1 cell line in the presence of 0.1 nM 17-beta-estradiol - cell viability counter screen (AID 1259241). Further: nearly all actives have a fitted effect of over 40% in size. A digest of the protocol:
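VM7Luc4E2 cells (endogenous full-length ER-alpha, 4xERE-luciferase), cultured 5 days in charcoal-stripped serum, exposed to compounds with 0.1 nM 17beta-estradiol (final) for 22 hr at 37C. Viability read in same wells as live-cell protease fluorescence after 30 min.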

Experiment [18] in a line: A CellTox Green Cytotoxicity Assay to monitor cytotoxicity in HepG2 cells - 0 hour (AID 1224882). Further: nearly all actives have a fitted effect of over 35% in size. A digest of the protocol: as §3
Experiment [19] can be described thus: qHTS assay to identify small molecule antagonists of the androgen receptor (AR) signaling pathway using the MDA cell line in the presence of 0.5 nM R1881 - cell viability counter screen (AID 1259242). Further: nearly all actives have a fitted effect of over 45% in size. A digest of the protocol: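 MDA-kb2 cells (human breast carcinoma, stably carrying MMTV-luciferase reporter) were exposed to compounds with 0.5 nM R1881 (final) for 16 hr at 37C, 0% CO2; viability then read as live-cell protease fluorescence (CellTiter-Fluor, 30 min) in the same wells.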
On the % scale 0 is the no-effect control and ±100 the full control effect.

Turning to `CN(C)CCO`, the max response in [1] was -6.53% and -6.4%. For the same compound, the Potency entry in experiment [2], in experiment [3], in experiment [5], in experiment [6], in experiment [8] and in [9] was “inactive” throughout. Moreover, the Potency result in experiment [10], in experiment [12], in [14], in [16] and in experiment [17] was “inactive” in each case. For the same compound, the compound was called inactive in experiment [4], in [7], in experiment [11], in experiment [13] and in [15].

Regarding `CC(C)C1(C)N=C(c2nc3ccccc3cc2C(=O)O)NC1=O` (configuration not stated), the max response in experiment [1] is 4.12% and 2.1%. For the same compound, the Potency result in [2], in experiment [3], in experiment [5], in experiment [6], in experiment [8] and in [9] was “inactive” each time. The Potency entry in experiment [10], in experiment [12], in experiment [14], in [16] and in experiment [17] was “inactive” each time. Besides, the result in experiment [4], in experiment [7], in [11], in [13] and in experiment [15] was inactive.

Take `COP(N)(=O)SC` (configuration not stated): the max response in [1] was -1.86% and 15.3%. The Potency entry in experiment [2], in experiment [5], in experiment [6], in experiment [8], in experiment [18] and in experiment [9] was “inactive” each time. The Potency result in experiment [10], in experiment [12], in experiment [14], in [16] and in experiment [17] was “inactive” each time. Further, the compound was classed as inactive in [4], in experiment [7], in [11], in experiment [13], in experiment [15] and in [19].

As to `CC(C#N)CCC#N` (configuration not stated), the max response in experiment [1] is 6.71% and -8.28%. The Potency result in experiment [2], in [5], in experiment [6], in experiment [8], in experiment [18] and in experiment [9] was “inactive” throughout. In addition, the Potency entry in [10], in [12], in experiment [14], in experiment [16] and in experiment [17] was “inactive” each time. The call in experiment [4], in experiment [7], in experiment [11], in experiment [13], in experiment [15] and in experiment [19] was inactive.

On to `C#CC(C)(C)NC(=O)c1cc(Cl)cc(Cl)c1`, for which the max response in experiment [1] is -9.66%. In addition, the Potency entry in experiment [2], in experiment [3], in experiment [5], in experiment [6], in experiment [8] and in experiment [9] was “inactive” in each case. Besides, the Potency result in experiment [10], in experiment [12], in experiment [14], in experiment [16] and in experiment [17] was “inactive” throughout. Also, the compound was called inactive in experiment [4], in [7], in [11], in experiment [13], in experiment [15] and in experiment [19].

Take `BrCCBr`: in experiment [1], the max response was 4.67% and 8.82%. For the same compound, the Potency result in [2], in [5], in [6], in experiment [8], in [18] and in experiment [9] was “inactive” in each case. The Potency entry in experiment [10], in [12], in [14], in [16] and in [17] was “inactive” each time. Besides, the call in [4], in experiment [7], in experiment [11], in [13], in experiment [15] and in [19] was inactive.

In the case of `CCN(CC)CCO`, the max response in experiment [1] was 2.53% and -12.7%. In addition, the Potency entry in experiment [2], in experiment [5], in experiment [6], in experiment [8], in experiment [18] and in [9] was “inactive” in each case. The Potency result in experiment [10], in experiment [12], in experiment [14], in [16] and in experiment [17] was “inactive” in each case. Besides, the call in [4], in [7], in [11], in experiment [13] and in experiment [15] was inactive.

As to `O=Cc1cccc(Oc2ccccc2)c1`, in experiment [1], the max response was -18.5% and 0.95%. Also, the Potency result in [2], in experiment [5], in [6], in experiment [8], in [18] and in experiment [9] was “inactive” throughout. Also, the Potency entry in experiment [10], in [12], in experiment [14], in experiment [16] and in experiment [17] was “inactive” throughout. Besides, the result in experiment [4], in [7], in experiment [11], in [13], in experiment [15] and in [19] was inactive.

Turning to `Oc1ccccc1Cl`, the max response in experiment [1] was 9.22% and 18.7%. The Potency result in [2], in [5], in experiment [6], in experiment [8], in experiment [18] and in experiment [9] was “inactive” throughout. Further, the Potency entry in experiment [10], in experiment [12], in experiment [14], in experiment [16] and in experiment [17] was “inactive” throughout. For the same compound, the call in experiment [4], in experiment [7], in experiment [11], in [13] and in experiment [15] was inactive.

As for `CC(C)(C)OOC(C)(C)C`, the max response in [1] is 1.79% and 12.3%. For the same compound, the Potency entry in [2], in experiment [3], in [5], in experiment [6], in experiment [8] and in experiment [9] was “inactive” each time. Also, the Potency entry in experiment [10], in experiment [12], in experiment [14], in experiment [16] and in [17] was “inactive” throughout. Also, the outcome in [4], in [7], in [11], in [13], in [15] and in [19] was inactive.

Regarding `CCCN(CCC)N=O`, the max response in experiment [1] is -0.648% and 5.21%. The Potency result in [2], in experiment [3], in experiment [5], in experiment [6], in experiment [8] and in experiment [9] was “inactive” in each case. Also, the Potency result in [10], in [12], in experiment [14], in experiment [16] and in [17] was “inactive” throughout. The compound was called inactive in experiment [4], in experiment [7], in experiment [11], in experiment [13], in [15] and in experiment [19].

Consider `Clc1cccc(Cl)c1Cl`, for which the max response in experiment [1] was 14.5%. Also, the Potency result in experiment [2], in [5], in experiment [6], in experiment [8], in [18] and in experiment [9] was “inactive” each time. Also, the Potency entry in experiment [10], in experiment [12], in experiment [14], in experiment [16] and in [17] was “inactive” each time. Besides, the compound was called inactive in experiment [4], in experiment [7], in experiment [11], in [13] and in experiment [15].

On to `CC(Oc1ccc(Cl)cc1Cl)C(=O)O` (configuration not stated), for which, in [1], the max response was -2.47%. The Potency entry in [2], in experiment [3], in experiment [5], in experiment [6], in [8] and in experiment [9] was “inactive” each time. Also, the Potency result in experiment [10], in experiment [12], in experiment [14], in experiment [16] and in [17] was “inactive” each time. The result in [4], in experiment [7], in experiment [11], in [13], in experiment [15] and in experiment [19] was inactive.

Consider `CCOP(=S)(OCC)SCCSCC`, for which the max response in experiment [1] was 5.05% and 1.7%. Besides, the Potency result in experiment [2], in [3], in experiment [5], in [6], in [8] and in experiment [9] was “inactive” in each case. The Potency result in experiment [10], in experiment [12], in experiment [14], in experiment [16] and in [17] was “inactive” in each case. For the same compound, the compound was called inactive in experiment [4], in [7], in experiment [11], in [13], in experiment [15] and in experiment [19].

Regarding `CC(C)(C)C(O)(CCc1ccc(Cl)cc1)Cn1cncn1` (configuration not stated), the Potency in [1] is 44.2 µM (active) and 54.9 µM (active); in experiment [12], 49.6 µM (active) and 54.9 µM (active). The Potency result in experiment [2], in experiment [3], in experiment [8], in experiment [18], in experiment [10] and in [14] was “inactive” each time. The Potency result in experiment [16] and in [17] was “inactive” each time. For the same compound, the compound was called inactive in experiment [4], in experiment [7], in [11], in experiment [15] and in experiment [19].
